Measured values taken from PubChem BioAssay (EPA / NIEHS).
Inconclusive results are not listed. Where a structure was tested more than once in an assay, its records may differ in their call. Active and inactive are the calls of the source. The calls were made as follows, unless noted: active = hit-call score of the fitted dose curve at least 0.9, where 1 is the maximum; inactive = score below 0.9.

Legend:
[1] = ATG_XTT_Cytotoxicity: Cytotoxicity Assessment in the Attagene TRANS-FACTORIAL HepG2 Assay (AID 2283584; active = hit-call score of the fitted dose curve at least 0.9, where 1 is the maximum)
Procedure, shortened: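 XTT readout of cell number in transfected HepG2 cells, 24 h post-dosing; DMSO serves as negative control and baseline, with activity taken as loss of viability signal.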

[2] = read-out: matrix metalloproteinase-10 (MMP10), MMP10 (gene 4319); assay: LTEA_HepaRG_MMP10: Life Technologies and Expression Analysis (LTEA) Assay for matrix metalloproteinase-10 (MMP10) using HepaRG (AID 2283517); conditions: mRNA level, 48 h; actives raise or lower the signal
Procedure, shortened: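 Transcript levels come from Fluidigm qRT-PCR normalized to three housekeeping genes, with curves fitted bidirectionally against 0.5% DMSO. Human HepaRG cells were dosed for 48 hours at concentrations up to 100 uM.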

MYC, MYC (gene 4609) = assay: LTEA_HepaRG_MYC: Life Technologies and Expression Analysis (LTEA) Assay for MYC using HepaRG (AID 2283518); conditions: mRNA level, 48 h; actives raise or lower the signal
Procedure, shortened: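 qRT-PCR read-out of MYC transcript (Fluidigm TaqMan, housekeeping-normalized) after 48 h chemical exposure of HepaRG cells; eight concentrations, top 100 uM, half-log steps. Bidirectional curve fitting against 0.5% DMSO vehicle baseline.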

[3] = read-out: matrix metalloproteinase-3 (MMP3), MMP3 (gene 4314); assay: LTEA_HepaRG_MMP3: Life Technologies and Expression Analysis (LTEA) Assay for matrix metalloproteinase-3 (MMP3) using HepaRG (AID 2283519); conditions: mRNA level, 48 h; actives raise or lower the signal
Procedure, shortened: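 qRT-PCR read-out of MMP3 mRNA (normalised to three housekeeping genes) in HepaRG liver cells after 48 h chemical exposure; 8-point half-log series, top 100 uM, 0.5% DMSO vehicle. Bidirectional curve fitting against DMSO baseline.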

[4] = read-out: Paternally Expressed 10 (PEG10), PEG10 (gene 23089); assay: LTEA_HepaRG_PEG10: Life Technologies and Expression Analysis (LTEA) Assay for Paternally Expressed 10 (PEG10) using HepaRG (AID 2283520); conditions: mRNA level, 48 h; actives raise or lower the signal;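 as to AC50: differentiated HepaRG human liver cells in serum-free induction medium with 0.5% DMSO; PEG10 transcript by qRT-PCR normalised to ACTB GAPDH and POLR2A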
Procedure, shortened: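 After 48 h exposure of differentiated HepaRG cells (0.5% DMSO vehicle, eight concentrations up to 100 uM, duplicates), PEG10 mRNA was measured by TaqMan qRT-PCR. Values were normalised to endogenous control genes and analysed bidirectionally against vehicle.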

[5] = read-out: Phosphatase and tensin (PTEN), PTEN (gene 5728); assay: LTEA_HepaRG_PTEN: Life Technologies and Expression Analysis (LTEA) Assay for Phosphatase and tensin (PTEN) using HepaRG (AID 2283523); conditions: mRNA level, 48 h; actives raise or lower the signal
Procedure, shortened: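 HepaRG, 48 h exposure, 8-pt half-log series from 100 uM top, 0.5% DMSO vehicle, duplicates. Readout: Fluidigm qRT-PCR of PTEN transcript; housekeeping normalization (ACTB, GAPDH, POLR2A). Gain or loss fitted relative to DMSO baseline.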

[6] = read-out: solute carrier (SLC22A1), SLC22A1 (gene 6580); assay: LTEA_HepaRG_SLC22A1: Life Technologies and Expression Analysis (LTEA) Assay for solute carrier (SLC22A1) using HepaRG (AID 2283524); conditions: mRNA level, 48 h; actives raise or lower the signal;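 as to AC50: differentiated human HepaRG liver cells in serum-free induction medium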
Procedure, shortened: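 qRT-PCR readout (TaqMan, Fluidigm arrays) of SLC22A1 transcript, normalized to three housekeeping genes; bidirectional curve fit relative to 0.5% DMSO vehicle. Differentiated human HepaRG cells, 48 h chemical exposure, top concentration 100 uM, half-log steps, eight points.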

[7] = read-out: succinate dehydrogenase complex iron sulfur subunit B (SDHB), SDHB (gene 6390); assay: LTEA_HepaRG_SDHB: Life Technologies and Expression Analysis (LTEA) Assay for succinate dehydrogenase complex iron sulfur subunit B (SDHB) using HepaRG (AID 2283528); conditions: mRNA level, 48 h; actives raise or lower the signal
Procedure, shortened: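 A human HepaRG culture in serum-free induction medium received test chemicals for 48 h over an eight-point range capped at 100 uM. SDHB expression change was quantified by qRT-PCR.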

[8] = read-out: Signal transducer and activator of transcription 3 (Homo sapiens) (UniProt P40763); assay: LTEA_HepaRG_STAT3: Life Technologies and Expression Analysis (LTEA) Assay for Signal transducer and activator of transcription (STAT3) using HepaRG (AID 2283529); conditions: mRNA level, 48 h; actives raise or lower the signal
Procedure, shortened: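 HepaRG, 48 h exposure, 8-pt half-log series (top 100 uM), 0.5% DMSO vehicle, duplicates. Readout: STAT3 transcript by Fluidigm qRT-PCR, housekeeping-normalized; bidirectional fit vs DMSO baseline.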

[9] = read-out: sulfotransferase 2A1 (SULT2A1), SULT2A1 (gene 6822); assay: LTEA_HepaRG_SULT2A1: Life Technologies and Expression Analysis (LTEA) Assay for sulfotransferase 2A1 (SULT2A1) using HepaRG (AID 2283531); conditions: mRNA level, 48 h; actives raise or lower the signal
Procedure, shortened: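 HepaRG, 48 h chemical exposure, 8-pt half-log curve from 100 uM in 0.5% DMSO, duplicates. Readout: TaqMan qRT-PCR of SULT2A1 mRNA, housekeeping-normalized. Bidirectional fit vs DMSO baseline.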

[10] = read-out: Transforming Growth Factor (TGFB1), TGFB1 (gene 7040); assay: LTEA_HepaRG_TGFB1: Life Technologies and Expression Analysis (LTEA) Assay for Transforming Growth Factor (TGFB1) Transporter using HepaRG (AID 2283533); conditions: mRNA level, 48 h; actives raise or lower the signal
Procedure, shortened: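 qRT-PCR readout of TGFB1 transcript in HepaRG lysates, normalized to three housekeeping genes; gain or loss of signal fitted relative to 0.5% DMSO vehicle. Exposure: 48 h, 8-point curve from 100 uM, duplicate wells.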

TIMP1, TIMP1 (gene 7076) = assay: LTEA_HepaRG_TIMP1: Life Technologies and Expression Analysis (LTEA) Assay for TIMP1 using HepaRG (AID 2283534); conditions: mRNA level, 48 h; actives raise or lower the signal
Procedure, shortened: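 HepaRG, 48 h exposure, 8-pt half-log series from 100 uM in 0.5% DMSO, duplicates; TIMP1 transcript by Fluidigm qRT-PCR, housekeeping-normalized; bidirectional curve fit vs DMSO baseline.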

[11] = read-out: Tumor necrosis factor receptor 1 (TNFRSF1A), TNFRSF1A (gene 7132); assay: LTEA_HepaRG_TNFRSF1A: Life Technologies and Expression Analysis (LTEA) Assay for Tumor necrosis factor receptor 1 (TNFRSF1A) using HepaRG (AID 2283535); conditions: mRNA level, 48 h; actives raise or lower the signal
Procedure, shortened: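 HepaRG, 48 h plating then 48 h chemical exposure, serum-free induction media; 8-pt CRC from 100 uM, half-log, 0.5% DMSO vehicle, duplicates. Readout: TaqMan qRT-PCR (Fluidigm), housekeeping-gene normalized; bidirectional fit vs DMSO.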

[12] = read-out: Thyroid Hormone Responsive (THRSP), THRSP (gene 7069); assay: LTEA_HepaRG_THRSP: Life Technologies and Expression Analysis (LTEA) Assay for Thyroid Hormone Responsive (THRSP) using HepaRG (AID 2283536); conditions: mRNA level, 48 h; actives raise or lower the signal
Procedure, shortened: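 qRT-PCR read-out (Fluidigm TaqMan), housekeeping-normalized (ACTB/GAPDH/POLR2A). HepaRG, 48 h chemical exposure, 8-pt half-log series from 100 uM in 0.5% DMSO, duplicates. Bidirectional curve fit vs 0.5% DMSO baseline.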

[13] = read-out: Cellular tumor antigen p53 (Homo sapiens) (UniProt P04637); assay: LTEA_HepaRG_TP53: Life Technologies and Expression Analysis (LTEA) Assay for Tumor Protein P53 (TP53) using HepaRG (AID 2283537); conditions: mRNA level, 48 h; actives raise or lower the signal
Procedure, shortened: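 Gain or loss of TP53 mRNA signal is scored relative to 0.5% DMSO after 48 h chemical treatment of HepaRG liver cells, tested in duplicate at eight half-log concentrations up to 100 uM.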

[14] = read-out: UDP glucuronosyltransferase (UGT1A6), UGT1A6 (gene 54578); assay: LTEA_HepaRG_UGT1A6: Life Technologies and Expression Analysis (LTEA) Assay for UDP glucuronosyltransferase (UGT1A6) using HepaRG (AID 2283539); conditions: mRNA level, 48 h; actives raise or lower the signal
Procedure, shortened: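 qRT-PCR readout of UGT1A6 mRNA (normalized to ACTB/GAPDH/POLR2A) in differentiated HepaRG cells after 48 h chemical exposure; 8 concentrations, top 100 uM, half-log steps, 0.5% DMSO. Bidirectional curve fit relative to DMSO baseline.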

[15] = read-out: X-box binding protein 1 (XBP1), XBP1 (gene 7494); assay: LTEA_HepaRG_XBP1: Life Technologies and Expression Analysis (LTEA) Assay for X-box binding protein 1 (XBP1) using HepaRG (AID 2283540); conditions: mRNA level, 48 h; actives raise or lower the signal
Procedure, shortened: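 HepaRG, 48 h exposure, 8-pt half-log CRC top 100 uM, 0.5% DMSO vehicle, duplicates. Readout: TaqMan qRT-PCR of XBP1 mRNA, housekeeping-normalised (ACTB/GAPDH/POLR2A); bidirectional fit vs DMSO baseline.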

[16] = TOX21_p53_BLA_p2_viability: Viability Assessment in the Tox21 HCT-116 p53 Agonism Beta-lactamase Assay, Phase 2 (AID 2283591; active = hit-call score of the fitted dose curve at least 0.9, where 1 is the maximum;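 also: compound exposure lasted 16 h at 37 °C; actives lower the ATP signal meaning cytotoxicity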)
Procedure, shortened: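 HCT116 p53-bla cells, 4000/well, dosed after 5 h plating (217-fold dilution of DMSO stocks) and incubated 16 h at 37C. Viability taken as cellular ATP by CellTiter-Glo luminescence after 30 min RT; signal loss marks cytotoxicity.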

[17] = read-out: Nuclear factor NF-kappa-B p105 subunit (Homo sapiens) (UniProt P19838); assay: LTEA_HepaRG_NFKB1: Life Technologies and Expression Analysis (LTEA) Assay for Nuclear Factor Kappa B Subunit 1 (NFKB1) using HepaRG (AID 2283521); conditions: mRNA level, 48 h; actives raise or lower the signal;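 also: differentiated human HepaRG liver cells in serum-free induction medium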
Procedure, shortened: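 Human HepaRG cells receive eight half-log concentrations, highest 100 uM, for 48 h. NFKB1 expression is then quantified by qRT-PCR and analysed for up- or down-regulation relative to 0.5% DMSO vehicle.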

[18] = read-out: Nuclear factor erythroid 2-related factor 2 (Homo sapiens) (UniProt Q16236); assay: LTEA_HepaRG_NFE2L2: Life Technologies and Expression Analysis (LTEA) Assay for Nuclear factor erythroid 2-related factor 2 (NFE2L2) Transcription Factor using HepaRG (AID 2283527); conditions: mRNA level, 48 h; actives raise or lower the signal;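 also: TaqMan qRT-PCR transcript level normalised to ACTB GAPDH and POLR2A housekeeping genes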
Procedure, shortened: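 HepaRG, 48 h dosing, 8-pt half-log series from 100 uM in 0.5% DMSO, duplicates. Read-out: NFE2L2 mRNA by qRT-PCR (ACTB/GAPDH/POLR2A normalization). Bidirectional curve fit vs DMSO baseline.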

Measured: AC50

Sequence of Signal transducer and activator of transcription 3 (Homo sapiens) (P40763 whole entry, looked up): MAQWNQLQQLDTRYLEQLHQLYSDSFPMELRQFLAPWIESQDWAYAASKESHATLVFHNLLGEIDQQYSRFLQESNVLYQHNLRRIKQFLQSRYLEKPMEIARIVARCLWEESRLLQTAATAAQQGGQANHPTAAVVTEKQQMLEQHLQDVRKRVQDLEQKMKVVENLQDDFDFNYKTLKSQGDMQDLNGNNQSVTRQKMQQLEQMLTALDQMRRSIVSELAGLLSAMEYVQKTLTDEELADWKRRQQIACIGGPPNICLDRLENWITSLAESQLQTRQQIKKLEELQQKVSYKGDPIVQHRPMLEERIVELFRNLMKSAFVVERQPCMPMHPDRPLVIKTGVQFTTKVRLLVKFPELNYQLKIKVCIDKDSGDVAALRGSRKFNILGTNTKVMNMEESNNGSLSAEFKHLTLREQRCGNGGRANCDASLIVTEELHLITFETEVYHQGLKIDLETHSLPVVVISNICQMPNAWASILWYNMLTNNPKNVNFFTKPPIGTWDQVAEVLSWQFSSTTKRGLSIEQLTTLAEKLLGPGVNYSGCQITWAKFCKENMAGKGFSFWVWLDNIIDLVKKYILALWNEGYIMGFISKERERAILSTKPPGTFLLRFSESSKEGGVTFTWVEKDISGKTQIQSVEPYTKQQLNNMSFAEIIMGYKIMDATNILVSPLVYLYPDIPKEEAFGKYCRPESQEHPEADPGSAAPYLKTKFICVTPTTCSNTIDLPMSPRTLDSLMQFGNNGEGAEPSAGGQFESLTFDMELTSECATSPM
Sequence of Nuclear factor NF-kappa-B p105 subunit (Homo sapiens) (P19838 whole entry, looked up): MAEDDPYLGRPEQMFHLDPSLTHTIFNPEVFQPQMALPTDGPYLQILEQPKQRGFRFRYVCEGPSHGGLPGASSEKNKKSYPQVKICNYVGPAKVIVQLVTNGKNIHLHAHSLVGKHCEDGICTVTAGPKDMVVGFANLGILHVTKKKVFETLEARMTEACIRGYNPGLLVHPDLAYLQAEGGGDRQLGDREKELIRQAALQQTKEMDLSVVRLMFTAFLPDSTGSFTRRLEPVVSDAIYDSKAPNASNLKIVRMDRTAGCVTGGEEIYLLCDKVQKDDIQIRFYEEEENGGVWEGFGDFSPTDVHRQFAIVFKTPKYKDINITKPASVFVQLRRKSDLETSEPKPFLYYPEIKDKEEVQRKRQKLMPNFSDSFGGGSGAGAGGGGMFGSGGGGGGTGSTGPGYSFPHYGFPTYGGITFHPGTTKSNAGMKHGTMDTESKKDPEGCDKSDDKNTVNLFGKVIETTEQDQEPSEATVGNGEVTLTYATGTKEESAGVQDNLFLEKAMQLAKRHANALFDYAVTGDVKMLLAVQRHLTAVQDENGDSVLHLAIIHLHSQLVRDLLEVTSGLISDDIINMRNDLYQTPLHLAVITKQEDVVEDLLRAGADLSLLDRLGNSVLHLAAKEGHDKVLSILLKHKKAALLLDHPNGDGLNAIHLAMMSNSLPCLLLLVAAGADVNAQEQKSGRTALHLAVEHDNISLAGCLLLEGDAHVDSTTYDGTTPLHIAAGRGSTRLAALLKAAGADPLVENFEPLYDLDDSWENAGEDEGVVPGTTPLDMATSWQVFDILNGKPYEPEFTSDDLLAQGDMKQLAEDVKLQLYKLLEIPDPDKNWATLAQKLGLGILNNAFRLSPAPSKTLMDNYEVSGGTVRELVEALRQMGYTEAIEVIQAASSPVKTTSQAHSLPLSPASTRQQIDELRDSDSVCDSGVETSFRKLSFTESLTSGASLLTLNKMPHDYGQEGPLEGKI
Sequence of Cellular tumor antigen p53 (Homo sapiens) (P04637 whole entry, looked up): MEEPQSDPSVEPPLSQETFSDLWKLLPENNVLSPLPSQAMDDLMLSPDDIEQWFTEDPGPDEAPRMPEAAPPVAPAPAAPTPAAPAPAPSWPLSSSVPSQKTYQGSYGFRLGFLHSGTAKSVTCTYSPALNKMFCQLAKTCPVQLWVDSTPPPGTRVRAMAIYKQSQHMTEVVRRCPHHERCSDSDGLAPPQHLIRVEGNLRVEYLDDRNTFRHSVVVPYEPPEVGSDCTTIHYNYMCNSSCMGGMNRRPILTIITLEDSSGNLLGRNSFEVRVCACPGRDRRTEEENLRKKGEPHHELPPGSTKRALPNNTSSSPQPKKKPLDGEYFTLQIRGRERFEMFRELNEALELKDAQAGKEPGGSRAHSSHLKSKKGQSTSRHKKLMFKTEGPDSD
Sequence of Nuclear factor erythroid 2-related factor 2 (Homo sapiens) (Q16236 whole entry, looked up): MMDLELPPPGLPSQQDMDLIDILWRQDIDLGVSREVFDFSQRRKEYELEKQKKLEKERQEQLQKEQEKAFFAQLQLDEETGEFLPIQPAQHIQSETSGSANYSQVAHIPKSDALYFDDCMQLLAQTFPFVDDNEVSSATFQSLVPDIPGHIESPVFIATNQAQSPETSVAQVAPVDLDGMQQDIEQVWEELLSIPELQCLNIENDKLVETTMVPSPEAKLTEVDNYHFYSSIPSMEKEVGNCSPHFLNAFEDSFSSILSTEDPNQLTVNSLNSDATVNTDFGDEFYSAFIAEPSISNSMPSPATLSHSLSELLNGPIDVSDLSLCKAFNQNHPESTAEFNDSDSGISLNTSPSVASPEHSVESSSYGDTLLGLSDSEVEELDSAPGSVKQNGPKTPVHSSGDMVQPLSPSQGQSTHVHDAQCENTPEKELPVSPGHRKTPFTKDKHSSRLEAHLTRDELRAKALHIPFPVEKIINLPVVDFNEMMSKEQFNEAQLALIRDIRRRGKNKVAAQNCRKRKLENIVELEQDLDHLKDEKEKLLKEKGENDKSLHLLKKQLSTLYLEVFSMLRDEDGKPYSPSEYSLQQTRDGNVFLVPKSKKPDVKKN

C[C@]12CC[C@@H]3c4ccc(O)cc4CC[C@H]3[C@@H]1C[C@@H](O)[C@@H]2O
inactive: [1]

CCCCc1oc2ccccc2c1C(=O)c1cc(I)c(OCCN(CC)CC)c(I)c1
active: [2] 54.7 µM | MYC, MYC (gene 4609) 68.7 µM | [4] 22.6 µM | [6] 70.6 µM | [9] 70.5 µM | [12] 68.7 µM | [13] 66.8 µM | [14] 55.5 µM | [16] 59.9 µM
inactive: [3] | [5] | [7] | [8] | [10] | TIMP1, TIMP1 (gene 7076) | [11] | [15] | [1] | [16]

CC1CCC(CO)CC1 (stereo unspecified)
inactive: [1]

COC1=CC(=O)C[C@@H](C)[C@]12Oc1c(Cl)c(OC)cc(OC)c1C2=O
inactive: [1]

CCCCCCCCCCCCCCC
inactive: [2] | MYC, MYC (gene 4609) | [3] | [4] | [17] | [5] | [6] | [18] | [7] | [8] | [9] | [10] | TIMP1, TIMP1 (gene 7076) | [11] | [12] | [14] | [15] | [1]

CCOC(OCC)C(=O)c1ccccc1
inactive: [1]
